# From PubChem BioAssay
# An excerpt weighted towards active compounds, which were near 27% of everything screened.
# CYP2C9 inh: inhibitors of human CYP2C9. inhibition, % at 5 µM. AID 777. hit rate 20% among 96,000. CYP2C9 Supersomes, luciferin-H conversion, luminescence;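 active means blocking of liver enzyme CYP2C9 beyond about 50% at 5 µM, limit read from the data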
# Cav3 T inh: blocks human Cav3.2 T-type calcium channel; hit rate 4% among 100,000; B-score at 10 µM; Cav3.2-expressing cells, Fluo-4 calcium fluorescence FDSS; stronger effect = lower value; AID 449739; O95180;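 active means single-dose well whose peak fluorescence ratio is a statistical outlier from its plate by either plate-standardised score or position-corrected B-score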
# CYP2C19 activ: cytochrome P450 2C19 (human) activation; activation factor at 5 µM; 96,000 tested, under 10 active; recombinant CYP2C19, luciferin-H EGE luminescence; stronger effect = higher value; 0 = fully inhibited enzyme, 1 = untreated enzyme; AID 1025; P33261;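 active means activation factor of at least 2 at 5 µM in the primary screen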;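 further: 0 = wells with 2.5 mM tranylcypromine and 1 = vehicle-only wells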
# CYP2C9 activ: increases human cytochrome P450 2C9 activity. recombinant CYP2C9, luciferin-H conversion, luminescence; stronger effect = higher value; factor 1 = untreated enzyme, 0 = blocked. activation factor at 5 µM. hit rate 1.4% among 96,000;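 active means activation factor of 2 or more for CYP2C9 at a 5 µM dose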;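 further: 0 = sulfaphenazole-blocked wells and 1 = vehicle-only wells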
# CYP2C19 inh: human CYP2C19 inhibition. inhibition, % at 5 µM. P33261. CYP2C19 Supersomes, luciferin-H EGE luminescence, 30 min. AID 778. hit rate 21% among 96,000;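 active means CYP2C19 inhibition above a set limit at 5 µM in the primary screen, cut at about 50% in these data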;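 further: plate controls were negative control wells for no effect and 2.5 mM tranylcypromine positive control for full effect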
# Starred values were filed as active, the others as inactive; · = no result shown.
SMILES,CYP2C9 inh,Cav3 T inh,CYP2C19 activ,CYP2C9 activ,CYP2C19 inh
CCOC(=O)c1[nH]c2cc3c(cc2c1CCCN1C(=O)c2ccccc2C1=O)OCCO3,27,-0.21,0.8,0.7,15
CC1(C)CC(=O)c2c(n(-c3cccc4ccccc34)ccc2=O)C1,11,-0.0026,0.9,0.9,9
Cc1ccc(-c2nn(-c3ccccc3)cc2C(=O)N2CCOCC2)cc1,71*,·,0.5,0.3,54*
COc1cccc2cc(C(=O)C3=C(O)C(=O)N(CCN4CCOCC4)C3c3cccs3)oc12 (stereo not drawn),-22,0.66,1.1,1.2,-10
CCC1=Nc2ccccc2NC2=C1C(=O)CCC2,-27,1.3,0.4,1.3,63*
CCOC(=O)C1=C(Cn2cnc3ccccc32)NC(=O)NC1c1cc(C)ccc1C (stereo not drawn),30,-3.5,0.5,0.7,46
Cc1cccc(N2CCN(C(=O)c3ccc(CS(=O)(=O)c4ccccc4C)o3)CC2C)c1 (stereo not drawn),84*,-5.7*,0.4,0.2,58*
O=C(NC1CCCC1)c1nc2c(nnn2Cc2ccccc2Cl)c(=O)[nH]1,50,-3.4*,0.7,0.5,27
Cc1cc2ccccc2n1CCNC(=O)Cc1cccc2ccccc12,-4,-1.5,0.8,1,21
Cc1ccc(S(=O)(=O)/N=C(/NC(=S)Nc2ccccc2)c2ccccc2)cc1,44,-1.7,0.8,0.6,25
OC(Cn1nnc2ccccc21)Cn1c(C(F)(F)F)nc2ccccc21 (stereo not drawn),57*,-0.076,0.7,0.4,35
COc1ccccc1N1CCN(C(=O)CN(c2ccccc2OC)S(=O)(=O)c2ccccc2)CC1,90*,-0.38,0.3,0.1,75*
NC1=NC[C@H](c2ccccc2)N1CCc1cccc(F)c1,·,0.071,·,·,·
CCOCCCNC(=O)C1CCN(C(=O)Nc2ccc(Cl)cc2)CC1,-9,0.05,1.1,1.1,-9
CCOc1ccc(Cl)cc1S(=O)(=O)n1cnc2cc(C)c(C)cc21,58*,-1,0.1,0.4,91*
COc1ccc(C2=CC(c3ccc(C)cc3)n3nnnc3N2)cc1 (stereo not drawn),86*,-0.43,0.3,0.1,75*
CCC(C)[C@H](NC(=O)NCc1ccc(Cl)cc1)C(=O)OC (stereo partly drawn),22,0.22,0.5,0.8,52*
Cc1cc(C)nc(SCCc2ccncc2)n1,40,0.31,0.3,0.6,73*
CCOC(=O)NC(=O)CN1C(=O)NC(C)(c2ccccc2)C1=O (stereo not drawn),6,0.094,1.1,0.9,-5
COc1ccc(NC(=O)C2OCCc3ccccc32)c(OC)c1 (stereo not drawn),0,-0.97,0.1,1,91*
c1ccc(CSc2nnc([C@@H]3CCCN3)o2)cc1,10,0.62,0.8,0.9,16
O=S(=O)(Nc1nc2ccccc2nc1N1CCN(c2ccccn2)CC1)c1ccc(Cl)cc1,100*,-4.7*,0.7,0,34
COc1ccc(NS(=O)(=O)c2ccc(S(=O)(=O)N3CCCC3)cc2)cc1Cl,97*,-3.4,0,0,98*
COc1cccc(C2=CC(c3cc(OC)ccc3OC)n3nnnc3N2)c1 (stereo not drawn),68*,·,0.6,0.3,35
CCCC(=O)NNc1cc(=O)c2c(=O)n(C)c(=O)n(C)c2[nH]1,-9,-0.3,1.1,1.1,-12
SMILES,CYP2C9 inh,Cav3 T inh,CYP2C19 activ,CYP2C9 activ,CYP2C19 inh
Cc1ccc(CS(=O)(=O)CCC(=O)NCCN2CCCC2)cc1,16,·,1.1,0.8,-6
CCOc1ccc(C2C(C(=O)OC)=C(C)N=C3SCCC(=O)N32)cc1OCC (stereo not drawn),26,0.69,0.9,0.7,12
Cc1cc(C)nc(SCCS(=O)Cc2ccc(Cl)cc2)n1 (stereo not drawn),22,0.051,0.2,0.8,81*
Cc1ccc(C)c(Cn2nnc3c(=O)[nH]c(C(=O)NCc4ccco4)nc32)c1,20,-0.36,1.2,0.8,-15
Cc1csc(SCc2nc3sc4c(c3c(=O)[nH]2)CCC4)n1,·,-0.084,·,·,·
CC(NC(=O)NC1CCCCC1)C(c1cccs1)N1CCN(Cc2ccccc2)CC1 (stereo not drawn),54*,-3.4,0.6,0.5,39
O=C(Nc1nc(=S)ss1)c1ccc(Cl)cc1Cl,94*,-11*,0.8,0.1,24
CCNC(=O)c1ccccc1NC(=O)c1cccc(S(=O)(=O)N2CCC(C)CC2)c1,68*,-1.9,0.4,0.3,59*
CCCNC(=O)c1onc(CSc2ccncc2)c1C(=O)NCCC,·,-0.063,·,·,·
O=[N+]([O-])c1ccc(Cl)c(C2Nc3cccc4cccc(c34)N2)c1,32,0.026,0.8,0.7,21
CCCCN(C(=O)CNC(=O)c1ccco1)C(C(=O)NC1CCCC1)c1ccc(OC)cc1 (stereo not drawn),12,-0.11,0.6,0.9,39
O=C(c1ccc(Cl)cc1)C1C2C(=O)N(c3ccccc3)C(=O)C2C2CCCN21 (stereo not drawn),78*,-6.9*,0.2,0.2,79*
CCOC(=O)C1CN(S(=O)(=O)c2ccc(C)cc2)C1,-3,-0.55,0.8,1,24
O=C(O)C1CSC2(c3ccc4c(c3)OCCO4)CCC(=O)N12 (stereo not drawn),4,1.1,1.1,1,-5
O=C(CN1C(=O)c2ccccc2C1=O)Nc1sc2c(c1C(=O)NCc1ccco1)CCCC2,82*,-3.9,0.8,0.2,19
CCCCSc1nnc(-c2cc3c(C(F)(F)F)nn(C)c3s2)n1C,-99,-0.67,1,2*,2
CS(=O)(=O)N(CC(=O)N1CCN(c2ccc(F)cc2)CC1)c1cccc(Cl)c1,-139,-1.7,0.6,2.4*,37
C=CCc1ccc(OC(=O)c2ccccc2)c(OC)c1,·,-0.22,·,·,·
Cc1ccc2c(c1)C(O)(c1c(C)[nH]c3ccccc13)C(=O)N2 (stereo not drawn),60*,-4.1*,0,0.4,98*
CN1C(=O)CSc2ccc(NC(=O)NCc3cccnc3)cc21,72*,-0.19,0.4,0.3,56*
COc1cccc(NC(=O)CSc2nc3c(c(=O)n2C)SC(C)C3)c1 (stereo not drawn),75*,1.2,0.1,0.2,93*
CCN(CC)CCN1C(=O)c2ccccc2NC1c1ccc(C)cc1 (stereo not drawn),-27,0.034,1,1.3,0
CC12CCC(C(=O)NCc3ccco3)(OC1=O)C2(C)C (stereo not drawn),-6,0.013,0.9,1.1,7
CC(=O)NC(Cc1ccccc1)C(=O)NC1CCN(C(=O)NC2CCCCC2)CC1 (stereo not drawn),-5,0.3,1.1,1.1,-8
CNc1cc(N2CCCCCC2)ccc1[N+](=O)[O-],47,-1.2,0.5,0.5,51*
O=C(CSc1nnc(Cc2cccs2)n1Cc1ccco1)Nc1ccc(Br)cc1,93*,-4*,0.1,0.1,89*
CC(C)(C)N1[C@@H](CC(=O)O)c2cc(C(F)(F)F)ccc2S1(=O)=O,·,2.4,·,·,·
CCOC(=O)c1sc2ncn(CC(=O)N(CC)CC)c(=O)c2c1C,19,0.99,0.9,0.8,10
